The nature of test [1]: Primary qHTS for inhibitors of SARS-S pseudo-typed particle cell entry (AID 1479145). Also: nearly all actives have a fitted effect of over 45% in size. The settings on record: SARS-S pseudotyped particle cell entry, luciferase reporter; series mostly up to 57.1 µM. For orientation: qHTS replaces the single test concentration by a dilution series.
Test [2] can be described thus: Primary qHTS for Huh7 cytotoxicity: counterscreen for inhibitors of MERS-S pseudotyped particle cell entry (AID 1479147). Also: potency is read from the fitted curve at half-maximal effect. The settings on record: cell viability read-out; series mostly up to 57.1 µM.
Test [3] can be described thus: Primary qHTS for inhibitors of MERS-S pseudo-typed particle cell entry (AID 1479149). Also: nearly all actives have a fitted effect of over 60% in size. The settings on record: MERS-S pseudotyped particle entry, luciferase; series mostly up to 57.1 µM.
Test [4] in a line: Primary qHTS for Vero E6 cytotoxicity: counterscreen for inhibitors of SARS-S pseudo-typed particle cell entry (AID 1479150). Also: potency is read from the fitted curve at half-maximal effect. The settings on record: cell viability; series mostly up to 57.1 µM.
A short description of test [5]: Cytotoxicity counterscreen for inhibitors of SARS-CoV-2 cell entry (AID 1645845). Also: nearly all actives have a fitted effect of over 50% in size. Also: potency is read from the fitted curve at half-maximal effect. The settings on record: cell viability (SARS-CoV-2 entry assay cells); series mostly up to 57.1 µM. Put shortly: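 HEK293-ACE2 cells (Expi293F stably expressing human ACE2) seeded overnight, then compound for 1 h plus 48 h at 37C. Viability as ATP content by luminescence; normalized to wells with cells and media-only wells.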

Molecules are shown by their SMILES. Results filed as inconclusive are left out. A number with no mark means an inactive call. The source made the active and inactive calls. Calls follow the shape of the full dose curve.
% is scaled to controls: 0 for no effect and ±100 for the full control effect.

Regarding `NC(=O)[C@H]1O[C@@H](O)[C@H](O)[C@@H](O)[C@@H]1O`, the Potency result in test [1], in test [2], in test [3], in test [4] and in test [5] was “inactive” each time.

With `CS(=O)(=O)OCC(O)C(O)COS(C)(=O)=O` (stereo not given), the Potency entry in test [1], in test [2], in test [3], in test [4] and in test [5] was “inactive” each time.

Turning to `CC(C)OC(=O)CCC/C=C\C[C@@H]1[C@@H](CC[C@@H](O)CCc2ccccc2)[C@H](O)C[C@@H]1O`, in test [1], the activity change, negative = inhibition is -26.3% [at 11.4 µM]. For the same compound, the activity change, negative = cytotoxicity in test [2] was -6.62% [at 11.4 µM]; in test [4] it was 3.55% [at 11.4 µM]; in test [5] it was -2.53% [at 11.3 µM]. For the same compound, the outcome in test [3] was “inactive [at 11.4 µM]”.

As to `O=C1O[C@H]2[C@H](OC(O)[C@@H]2O)[C@@H]1O` (stereo not given in full), the Potency entry in test [1], in test [2], in test [3], in test [4] and in test [5] was “inactive” in each case.

Regarding `CN(CC(O)CO)C(=O)c1c(I)c(NC(=O)C(CO)CO)c(I)c(C(=O)N(C)CC(O)CO)c1I` (stereo not given), the Potency entry in test [1], in test [2], in test [3], in test [4] and in test [5] was “inactive” throughout.

Turning to `Nc1nc(CC(=O)Nc2ccc(CCNC[C@H](O)c3ccccc3)cc2)cs1`, the Potency entry in test [1], in test [2], in test [3], in test [4] and in test [5] was “inactive” each time.

Take `C[C@H](NCCc1ccc(O)cc1)[C@H](O)c1ccc(O)cc1`: the Potency entry in test [1], in test [2], in test [3], in test [4] and in test [5] was “inactive” each time.

Take `CCC(C)C(NC(=O)C(Cc1ccc(O)cc1)NC(=O)C(NC(=O)C(CCCN=C(N)N)NC(=O)C(N)CC(=O)O)C(C)C)C(=O)NC(Cc1cnc[nH]1)C(=O)N1CCCC1C(=O)NC(Cc1ccccc1)C(=O)O` (stereo not given): the Potency result in test [1], in test [2], in test [3], in test [4] and in test [5] was “inactive” in each case.

`CC(C(=O)O)c1ccc(C2CCCCC2)c2ccccc12` (stereo not given): the Potency entry in test [1], in test [2], in test [3], in test [4] and in test [5] was “inactive” each time.

Take `CCCCCc1ccc(C)cc1O`: the Potency result in test [1], in test [2], in test [3], in test [4] and in test [5] was “inactive” throughout.

For the compound `NC(Cc1cc(I)c(Oc2cc(I)c(O)c(I)c2)c(I)c1)C(=O)O` (stereo not given), the Potency entry in test [1], in test [2], in test [3], in test [4] and in test [5] was “inactive” throughout.

Turning to `CC(C)OC(=O)Nc1ccc2nc(-c3cscn3)[nH]c2c1`, the Potency entry in test [1] and in test [3] was “inactive” each time. The Potency in test [2] is 10 µM (active); in test [4], 8.91 µM (active); in test [5] it was 7.08 µM (active).

As to `CC(C=CC1=C(C)CCCC1(C)C)=CC=CC(C)=CC(=O)Oc1c(C)c(C)c2c(c1C)CC[C@@](C)(CCC[C@H](C)CCC[C@H](C)CCCC(C)C)O2`, the activity change, negative = inhibition in test [1] is -3.62% [at 5.34 µM]. The activity change, negative = cytotoxicity was -9.73% [at 5.34 µM] in test [2], -3.15% [at 5.34 µM] in test [4] and -2.74% [at 5.25 µM] in test [5]. For the same compound, in test [3], the outcome was “inactive [at 5.34 µM]”.

With `CCC(=O)OCC(=O)[C@]1(OC(=O)CC)[C@H](C)C[C@H]2[C@H]3[C@H]([C@@H](O)C[C@@]21C)[C@@]1(C)C=CC(=O)C=C1C[C@H]3Cl`, the Potency result in test [1], in test [2], in test [3], in test [4] and in test [5] was “inactive” throughout.

For `O=C(O)CSc1nnc(Br)n1-c1ccc(C2CC2)c2ccccc12`, the Potency entry in test [1], in test [2], in test [3], in test [4] and in test [5] was “inactive” throughout.

Take `CC1(C)S[C@@H]2[C@H](NC(=O)[C@H](NC(=O)N3CCNC3=O)c3ccccc3)C(=O)N2C1C(=O)O` (stereo not given in full): the Potency result in test [1], in test [2], in test [3], in test [4] and in test [5] was “inactive” each time.

As for `CC(C)C(=O)OCC(=O)[C@@]12OC(C3CCCCC3)O[C@@H]1C[C@H]1[C@@H]3CCC4=CC(=O)C=C[C@]4(C)[C@H]3[C@@H](O)C[C@@]12C` (stereo not given in full), the Potency result in test [1], in test [2], in test [3], in test [4] and in test [5] was “inactive” each time.

With `C[N+]1(C)C2CC[C@H]1CC(OC(=O)C(O)c1ccccc1)C2` (stereo not given in full), the Potency result in test [1], in test [2], in test [3], in test [4] and in test [5] was “inactive” in each case.

For the compound `CCOC(=O)[C@H](C)C[C@@H](Cc1ccc(-c2ccccc2)cc1)NC(=O)CCC(=O)O`, the Potency result in test [1], in test [2], in test [3], in test [4] and in test [5] was “inactive” each time.

For `O=C(Cn1c(=O)sc2ccc(Cl)cc21)N1CCN(CCO)CC1`, the Potency entry in test [1], in test [2], in test [3], in test [4] and in test [5] was “inactive” throughout.

In the case of `CCc1ccc(Nc2c(F)c(F)cc(F)c2F)c(CC(=O)O)c1`, the Potency result in test [1], in test [2], in test [3], in test [4] and in test [5] was “inactive” in each case.

The values above are taken from PubChem BioAssay (NCATS).
